Test results taken from PubChem BioAssay (NCI).
The panel holds about 83,000 compounds, 20% with a hit somewhere; the sample as a whole holds those more often.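 The endpoint reported here, percent growth, reads 100 for growth as untreated, 0 for no net growth and -100 for all cells dead.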 A number with no mark means an inactive call. Activity calls are given as the source filed them. The calls were made as follows: active = growth percent below 10; inactive = the rest.

system: SK-MEL-2 melanoma; experiment: NCI-60 one-dose screen, 48 h (100 = growth as untreated, 0 = no growth, -100 = all killed); settings: 10 µM

Row | Compound | growth
1 | Cc1ccc(C(=O)N2C/C(=C/c3ccc(F)cc3)C(=O)/C(=C/c3ccc(F)cc3)C2)cc1 | 84%
2 | COc1cc(NC(=O)CCSc2nc3ccc(C)cc3c(=O)n2Cc2ccccc2)cc(OC)c1OC | 52.6%
3 | O=C(Nc1cccc(-n2cc(-c3ccncc3)c(-c3cc(O)cc(Cl)c3)n2)c1)Nc1ccc(Cl)c(C(F)(F)F)c1 | -37.9% (active)
4 | CCC(=O)N1C/C(=C/c2ccc(Br)cc2)C(=O)/C(=C/c2ccc(Br)cc2)C1 | -33.8% (active)
5 | COc1cc(Cl)cc(-c2nn(-c3cccc(NC(=O)c4ccc(N5CCOCC5)c(C(F)(F)F)c4)c3)cc2-c2ccncc2)c1 | 64.9%
6 | O=C(C[P+](c1ccccc1)(c1ccccc1)c1ccccc1)C[P+](c1ccccc1)(c1ccccc1)c1ccccc1 | -79.8% (active)
7 | Nc1ccn(C2CC(O)C(CO)O2)c(=O)n1 (centres undefined) | 87.8%
8 | COc1ccc(Nc2nc3ccc(NC(=O)NC4CCCCC4)cc3[nH]c2=O)cc1 | 111%
9 | CC1(C)CCC(=NNC(N)=S)CC1 | 130%
10 | CCOC(=O)C1(CC(C)C)CCOC1=O (centres undefined) | 113%
11 | N#Cc1cc(-c2cc3ccccc3o2)oc1N | 10.2%
12 | COc1ccc(-c2nc3ncccn3c2-c2nnc(-c3ccsc3C)o2)cc1 | 90.5%
13 | Oc1[nH]c2cc(Cl)ccc2c1/C=c1/ccc2c(c1)N=C(c1cc(F)cc(F)c1)N=2 | 20.4%
14 | CCCCCCCCCCCC[n+]1ccc(C(N)=O)cc1 | 30.9%
15 | COc1ccc2c(c1)O/C(=C\c1ncc([N+](=O)[O-])n1C)C2=O | -54.5% (active)
16 | N#Cc1cccc(OCc2nc(N)nc(N)c2-c2ccc(Cl)c(Cl)c2)c1 | 42.8%
17 | Cc1cs/c(=N\NC(=O)c2cc(-c3cc4ccccc4o3)nn2-c2ccccc2)n1-c1ccccc1 | 91.6%
18 | CC1(C)OC2=C(CC1Br)C(=O)C(=O)c1ccccc12 (centres undefined) | -42.9% (active)
19 | Cc1occc1-c1nnc(SCC(=O)c2ccc(NC(=O)CC(C)C)cc2)o1 | 90.8%
20 | CCN(CC)CCOc1nc2ccccc2c2c1-c1ccc(OC)cc1C2=O | -2.62% (active)

Row | Compound | growth
21 | COc1ccc(Nc2ncnc3c2c(SC)nn3-c2ccccc2)cc1 | 86.8%
22 | O=C(CC(C(=O)c1ccccc1)N1CCOCC1)c1ccccc1 (centres undefined) | 102%
23 | COc1cc(-c2cc(/C=C/C(=O)c3ccc(Cl)c(Cl)c3)[nH]n2)cc(OC)c1OC | 86.7%
24 | COc1ccc(-c2nc(-c3nc4ccc(OC)cc4[nH]3)cc3c2[nH]c2ccccc23)cc1 | 11.2%
25 | O=C(O)c1ccc(P(=O)(O)O)c([N+](=O)[O-])c1 | 117%
26 | COc1ccc2c(c1)O/C(=C\c1ccc([N+](=O)[O-])s1)C2=O | 55.3%
27 | COc1ccc2c(c1)sc1nc(-c3ccccc3)c(-c3cccnc3)n12 | 120%
28 | CCCCCC(=O)c1ccc(OCCCN2CCN(C(=O)OCC)CC2)cc1 | 85.5%
29 | CC(=O)n1c(-c2ccc(Cl)c(Cl)c2)cn(-c2ccc(Cl)cc2)c1=O | 80.9%
30 | C#Cc1ccc(-n2c(/C=C/c3ccc(O)cc3)nc3ncccc3c2=O)cc1 | 19.9%
31 | c1ccc(CNc2ncnc3scc(-c4cccs4)c23)nc1 | 72.2%
32 | O=C(Nc1ccncc1)C(=O)c1cn(S(=O)(=O)c2cccc3ccccc23)c2ccccc12 | 68.2%
33 | CCN(CC)Cc1cc(Nc2ccnc3cc(Cl)ccc23)ccc1OC | 116%
34 | O=C1Nc2ccc(Cl)cc2/C1=C\c1c(-c2ccc(Cl)cc2)nc2sc(C3CC3)nn12 | 103%
35 | Cc1cc(N(CCCNc2ccnc3cc(Cl)ccc23)Cc2ccc3c(c2)OCO3)nc(N2CCOCC2)n1 | 32.4%
36 | c1ccc(CO[C@H]2CO[C@H]3[C@@H]2OC[C@H]3OCc2ccccc2)cc1 | 104%
37 | Clc1cc2c(c(CSc3nc4ccccc4n4cccc34)c1)OCOC2 | 79.7%
38 | CCN(CC)CCOc1nc2ccc(OC)cc2c2c1-c1ccc(OC)cc1C2=O | 20.8%
39 | CCn1cc(C(=O)O)c(=O)c2cnc(N3CCCC3)nc21 | 97.7%
